Laboratory results taken from PubChem BioAssay AID1224856 (National Center for Advancing Translational Sciences (NCATS), 2016).
Results filed as inconclusive are left out. Values without a mark were called inactive. Calls of active or inactive are those of the source. Calls follow the shape of the dose curve; as a rule, active = well fitted curve in the direction sought with a large enough effect; inconclusive = small, poorly fitted or top-dose-only effect, or another doubt; inactive = no such curve, though single readings can be large or run the other way.

Experiment: Cell viability assay for measurement of the protective activity of small molecules against cell death caused by Zika virus infection in human astrocytes
Conditions: human astrocytes ZIKV-induced death, ATP luminescence, 72 h; series mostly up to 46.1 µM; protection from virus-induced death: at the top concentration
Description: National Center for Advancing Translational Sciences [NCATS] Johns Hopkins University School of Medicine Florida State University Assay Overview: Zika virus infection causes cell death in certain cell types including human neural progenitor cells (hNPCs), astrocytes, and astrocytoma cell line (SNB-19). This cell viability assay measures the ATP content (level) in human astrocytes using a luminescence readout that is proportional to viable cell numbers. Decrease in the luminescence signal after Zika virus infection indicates the cell death caused by Zika virus. Small molecule inhibitors […] the decreased luminescence signal after Zika virus infection, indicating the protective effect of that small molecule on the cell death caused by Zika virus infection. This observed protective effect of small molecules against Zika virus induced cell death may result from inhibition of virus replication or cellular response to the virus infection.
Assay Protocol Summary: The medium for astrocytes contains AM basal medium (ScienCell, Cat.# 1801), AGS (ScienCell, Cat.# 1801), 10% FBS, and 1% Pen/Strep. The ATP content assay kit (PerkinElmer, Cat.# 6016731) was used to determine cell viability. The reagent was reconstituted and prepared as described by the manufacturer. Cells were seeded in 384- or 1536-well assay plates and cultured at 37 C with 5% CO2 for 16 to 20 hours. The typical cell seeding density in the 1536-well plate assay is 350 cells/well in 3 ul medium for astrocytes in the tissue cultured treated/PDL coated plates. Compounds were added to cells and incubated for one hour before addition of ZIKV solution to cells (2 FFU/cell). After incubation at 37 C with 5% CO2 for 72 hours, the reagent mixture of the ATP content assay kit was added to each well, followed by incubation at room temperature for 10 minutes. The luminescence intensity of the assay plates was measured using a ViewLux plate reader (PerkinElmer). […] The percentage inhibitions of the decreased cell viability by small molecule inhibitors were then calculated.

SMILES	protection from virus-induced death	Potency
CCC(C(=O)O)c1ccc(N2Cc3ccccc3C2=O)cc1 (stereo not given)	-4.84%	
O=c1c2ccccc2nc2n1CCc1c-2[nH]c2ccccc12	17%	
O=C(O)c1ccccc1Nc1cccc(C(F)(F)F)c1	-4.67%	
CC(C)[N+](C)(CCC(C(N)=O)(c1ccccc1)c1ccccc1)C(C)C	2.09%	
COCCn1c2c([n+](Cc3cnccn3)c1C)C(=O)c1ccccc1C2=O	-9.52%	
Cc1oncc1C(=O)Nc1ccc(C(F)(F)F)cc1	-3.72%	
C[C@@H](N)c1ccc(C(=O)Nc2ccnc3[nH]ccc23)cc1	6.59%	
O=C(O)c1cc([N+](=O)[O-])ccc1NCCCc1ccccc1	-1.03%	
CCN1CCC(n2cc(CNc3cc(Cl)c4ncc(C#N)c(Nc5ccc(F)c(Cl)c5)c4c3)nn2)CC1	2.87%	
O=C(Oc1ccccc1)c1cccc(C(=O)Oc2ccccc2)c1	3.3% [at 96.3 µM]	
CO[C@H]1C(=O)[C@]2(C)[C@@H](OC)C[C@H]3OC[C@@]3(OC(C)=O)[C@H]2[C@H](OC(=O)c2ccccc2)[C@]2(O)C[C@H](OC(=O)[C@H](O)[C@@H](NC(=O)OC(C)(C)C)c3ccccc3)C(C)=C1C2(C)C	6.47%	
O=C(/C=C/c1ccccc1)NCCO	-2%	
Cc1cc(O)c2ccccc2c1O	-10.4%	
CCCCCCCCCCCC(=O)[O][Sn]([CH2]CCC)([CH2]CCC)[O]C(=O)CCCCCCCCCCC	-3.89%	
Cc1cccc(C#Cc2ccccc2)n1	-0.738%	
O=C1C=CC[C@@H]2[C@H]3CCCN4CCC[C@@H](CN12)[C@@H]34	0.303%	
CC(C)c1ccc2oc3nc(N)c(C(=O)O)cc3c(=O)c2c1	-9.76%	
c1ccc(CCNc2nc(-c3ccccc3)cs2)cc1	-4.1%	
CN1CC[C@@]2(C)c3cc(OC(=O)Nc4ccccc4)ccc3N(C)[C@@H]12	4.98%	
O=C(OCc1ccccc1)c1ccc(O)cc1	-3.82%	

SMILES	protection from virus-induced death	Potency
Cc1cccc(/C=C/c2ccccc2)n1	8.77%	
CC(C(=O)O)c1ccc2c(c1)[nH]c1ccc(Cl)cc12 (stereo not given)	-1.5%	
CN1CCN(c2cc3c(nn2)Oc2ccccc2N3C)CC1	1.46% [at 23.8 µM]	
CCCCCCCC/C=C/C(=O)O	-1.29%	
COc1cc(NC(C)CCCN)c2ncccc2c1 (stereo not given)	2.41%	
O=c1[nH]nc(Sc2ncc([N+](=O)[O-])s2)n1-c1ccc2c(c1)OCCO2	-10.2%	
O=c1c2ccccc2[se]n1-c1ccccc1	-9.75%	
Cc1ccc(C(=O)c2ccc(CC(=O)O)n2C)cc1	-3.13%	
O=C(Nc1cc2cc[nH]c2cn1)c1ccccc1	-10.3%	
Cc1ccc(O)c(N=Nc2ccccc2)n1	-7.13%	
NC1CCC(Nc2nc(Nc3ccc(C(=O)N4CCCCC4)cc3)c3ncn(-c4cccc(F)c4)c3n2)CC1 (stereo not given)	-10.1%	
CN(C)c1ccc(C(=C2C=CC(=[N+](C)C)C=C2)c2ccccc2)cc1	-10.5%	
CC1(C)Cc2c(sc(NC(=S)NC(=O)c3ccccc3)c2C(=O)O)CO1	2.03%	
CN(C)c1cc(NC(=O)CNC(C)(C)C)c(O)c2c1C[C@@H]1C[C@H]3[C@H](N(C)C)C(=O)C(C(N)=O)=C(O)[C@@]3(O)C(=O)C1=C2O	-2.39%	
CCOCCOC(=O)/C=C/c1ccc(OC)cc1	19%	
O=S(=O)(CC1CS1)c1ccc(Oc2ccccc2)cc1 (stereo not given)	-1.15%	
CC[n+]1c(-c2ccccc2)c2cc(N)ccc2c2ccc(N)cc21		1.95 µM (active)
Nc1ccc(O)c(C(=O)O)c1	-4.35%	
O=C(Nc1ccc(OC(F)(F)F)cc1)c1sccc1NCc1ccnc2ccccc12	20.3%	
COc1cccc2c1C(=O)c1c(O)c3c(c(O)c1C2=O)C[C@@](O)(C(=O)CO)CC3OC1CC(N2CCOC(OC)C2)C(O)C(C)O1 (stereo not given in full)		0.436 µM (active)
